Values without a mark were called inactive. Calls come from the whole dose curve; as a rule, active = well fitted curve in the direction sought with a large enough effect in the repeat runs; inconclusive = weak or mixed curves; inactive = flat fitted curve, though single readings scatter.
Assay: qHTS assay to test for compound auto fluorescence at 460 nm (blue) in HepG2 cell free culture (AID 720685)
Settings: Cell-free culture medium, blue autofluorescence 405/460 nm; series mostly up to 91.3 µM; fluorescence, % of fluorescent control: at the top concentration
From the text: U.S. Tox21 Program National Center for Advancing Translational Sciences [NCATS] NIH Chemical Genomics Center [NCGC] U.S. Environmental Protection Agency [EPA] National Institutes of Environmental Health Sciences [NIEHS] National Toxicology Program [NTP] U.S. Food and Drug Administration [FDA] Tox21 Assay Overview: Compound auto fluorescence often interferes with screening of the compound library against various biological targets and signaling pathways. Some of these compounds may have fluorophoric properties. Such properties may interfere with the assay outputs resulting in false positives and/or negatives. To decrease such complications and ensure the compound activities are relevant in terms of biological response, the Tox21 10K compound library was screened for auto fluorescence. From the fluorophores used as reporter signals in our screening assays, the auto fluorescence equivalencies of compounds against three fluorophores have been evaluated: Triamterene, Fluorescein and Rose Bengal sodium for blue, green and red fluorescence, respectively. The fluorescence intensities were measured using Excitation/Emission wavelengths at 405/460nm, 485/535nm and 540/590nm for blue, green and red labels, respectively. This assay includes the blue fluorescence data.
Tox21 Assay Protocol Summary: 5 uL of culture medium (MEM containing 10% FBS) per well was dispensed into black wall/clear bottom 1536-well plates using a Multidrop Combi Dispenser (ThermoFisher Scientific, Waltham, MA). After 23 nL compound or DMSO vehicle was transferred into assay plate by a pintool work station (Kalypsys, San Diego, CA), fluorescence intensities in the assay plates were measured by an Envision (PerkinElmer, Shelton, CT) plate reader using three labels for measuring blue, green and red fluorescence at […] 460, 535 and 590nm respectively.
% is set by controls: 0 for no effect and ±100 for the full control effect.

Structure (SMILES) | fluorescence, % of fluorescent control
CN(C)CCc1c[nH]c2ccc(CS(=O)(=O)N3CCCC3)cc12 | -0.028% [at 46 µM]
CCN(CC)CC | 0.214% [at 95.7 µM]
C[C@H]1COc2c(C3(N)CC3)c(F)cc3c(=O)c(C(=O)O)cn1c23 | 0.0552% [at 46 µM]
COc1cnc(NS(=O)(=O)c2ccc(N)cc2)nc1 | 0.0024% [at 18.6 µM]
O=c1c(O)c(O)c1=O | 0.0162%
CC(=O)Oc1ccc(C(C)=O)cc1 | 0.0184% [at 95.7 µM]
CCCCCCCCCCCBr | -0.013% [at 46 µM]
NNC(=O)CCCCC(=O)NN | -0.0055%
Cc1ccc(O)c(C(=O)c2ccccc2)c1 | 0.0286%
COc1cc(NS(=O)(=O)c2ccc(N)cc2)ncn1 | 0.0187% [at 18.6 µM]
CC(C)(O)c1ccc(C(C)(C)O)cc1 | -0.0174%
CC1(C)C(=O)C(C)(C)C1=O | -0.0466%
C=CC(=O)CC | -0.063% [at 95.7 µM]
C=C(C)C(=O)OCCOC1CC2CC1C1C=CCC21 (stereo not given) | -0.123% [at 95.7 µM]
CN(C)CCC[C@@]1(c2ccc(F)cc2)OCc2cc(C#N)ccc21 | 0.0152% [at 46 µM]
CCC(C)SSC(C)CC (stereo not given) | 0.0054%
O=C(c1ccccc1)c1cccc(O)c1 | 0.398% [at 95.7 µM]
NS(=O)(=O)c1cc2c(cc1C(F)(F)F)NCNS2(=O)=O | -0.157% [at 18.6 µM]
Cc1cccc(N)n1 | -0.0334% [at 95.7 µM]
O=C(O)CCC(=O)Nc1ccc(S(=O)(=O)Nc2nccs2)cc1 | -0.0059% [at 18.6 µM]

Structure (SMILES) | fluorescence, % of fluorescent control
CC/C=C\CCCCCCCCCCOC(C)=O | -0.0039%
Cc1ccc(O)c([N+](=O)[O-])c1 | -0.0759% [at 95.7 µM]
COc1cc(C(=O)NC2CCCNC2)cc(OC)c1OC (stereo not given) | 0.0338% [at 46 µM]
CC(=O)c1c(C)cc(C(C)(C)C)cc1C | -0.0035%
CCCCNCC | 0.0706%
CCCCc1ccc(Cl)cc1 | 0.187%
O=C(O)Cc1c(Cl)ccc(Cl)c1Cl | 0.0552%
COC(=O)c1c(C)cc(O)c(C)c1O | -0.0097%
C=CC(C)(CCC=C(C)C)OC(=O)C(C)C (stereo not given) | 0.121%
O=C1CC2(CCCC2)CC(=O)N1CCNCC1COc2ccccc2O1 (stereo not given) | 0.0647% [at 46 µM]
O=C1c2ccccc2C(=O)N1CO | 0.185% [at 95.7 µM]
c1cc2ccc3ccc4ccc5cccc6c(c1)c2c3c4c56 | 1.51% [at 3.72 µM]
CCc1ncc(C)[nH]1 | 0.0299%
O=C[C@@H](O)[C@H](O)[C@H](O)CO | 0.0494%
O=S(=O)(O)c1ccc(Cl)cc1 | 1.32%
N[C@H]1C(O)O[C@H](CO)[C@@H](O)[C@@H]1O (stereo not given in full) | -0.016% [at 46 µM]
O=C(O)COc1ccc2ccccc2c1 | -0.0413%
O=Cc1ccccc1S(=O)(=O)O | 0.0866%
CC(=O)SC[C@@H](C)C(=O)N1CCC[C@H]1C(=O)N[C@@H](Cc1ccccc1)C(=O)O | 0.009% [at 46 µM]
CCc1ccc(CC)cc1 | -0.0754%
